# Numbering of substitutions follows the chain as printed. The full ranking holds about 24,000 sequences; the median of “enrichment r” is about 0.99, and the highest 2% start at about 3.7. The sample holds the highest values, similar sequences and a random draw of the others, so the mix is not that of the screen.
# T1: UNK ZnF1-3 (human, UniProt Q9C0B0 31-174)
# T1 sequence: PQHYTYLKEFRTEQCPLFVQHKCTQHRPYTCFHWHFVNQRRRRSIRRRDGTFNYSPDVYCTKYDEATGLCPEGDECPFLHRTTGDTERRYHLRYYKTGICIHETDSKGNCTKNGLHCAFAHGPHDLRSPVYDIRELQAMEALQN
# B1: chr14:35182089:35182090:-_ENSG00000165410_ENST00000422678|hu_mus|motif|central (ssRNA)
# RNA: GGGAGUUCUACAGUCCGACGAUCCUUAAGAUCAAAUGGCACUUGGCUAUUAUUUUAUAGUGGCUUUCCUUCAAGGGAAACGGCAACACUGCCCCCCAGUUUCUCUCCCAGCGUCGAGCGGUCCUUAAUAUCGUCCAAGCCAUUCAACAGAGGAUUGAGCAUCA
# B2: chr13:90244479:90244480:+_ENSMUSG00000012422_ENSMUST00000161568|mus_hu|FALSE|FALSE (ssRNA)
# RNA: GGGAGUUCUACAGUCCGACGAUCCAAAAUGGUGUGCCCAGAGGAAAAGCAAGCACUAUUAAAUAUUAAUGCAAUCCUUAUCAACACAAAUUGAGCCAUUUUAAUAAAAAAGCUAGUCCAAAAAAGGUUCUCAUUCUAUAAAGACAACAGAGGAUUGAGCAUCA
# B3: chr10:117127018:117127019:-_ENSMUSG00000020184_ENSMUST00000020408|mus_mus|FALSE|FALSE (ssRNA)
# RNA: GGGAGUUCUACAGUCCGACGAUCAGAUGGAAAGGACUUCUCACAUACACUUCCAAAGUCCUUCCAAGCGGAGAUUAUUUAAAAUAUAAGGAAAAUAUAAACAGCCAAUGCAAAUUACUUAAAACACAAAUAUAAAAUAAACAACAACAGAGGAUUGAGCAUCA
# B4: chr2:47387770:47387771:-_ENSG00000143933_ENST00000272298|hu_mus|hu_hu_hu_mus_True|18_38 (ssRNA)
# RNA: GGGAGUUCUACAGUCCGACGAUCAAGGUUUAAGGACAAUGACAGUAAGAUAAGGGAAGAAAACAUGGAGGAAUGAAGUCCUAAUUACUAUACAUGCAUAUUUUUUUACAGUAGGGGAGAAACCUUUUUUACAGAUAAGUUACACAACAGAGGAUUGAGCAUCA
# B5: chr3:58389949:58389950:+_ENSMUSG00000075700_ENSMUST00000107924|mus_hu|FALSE|FALSE (ssRNA)
# RNA: GGGAGUUCUACAGUCCGACGAUCCAAGAAGAAAACCAUCAUACAUGCAUAAACCUUAUUUUCUUGGCCCCACUGCCAGAUGCUAGGAGCUUGCAUGCCAAAGAAAGCAAAAGGAUCCUUGCCAACAAUUAUUAAGCCUAUUAACAACAGAGGAUUGAGCAUCA
# B6: chr17:26793470:26793471:+_ENSMUSG00000001576_ENSMUST00000167662|mus_hu|FALSE|FALSE (ssRNA)
# RNA: GGGAGUUCUACAGUCCGACGAUCCGGAGCUUAGAGCCAAAAAUUACAAAUGGCAGAGACUUGAGCUAUCCAUAAGAUAAUUUUAAAAAUCCUUCCACUGGACACUCCCCUUCAUUACAAAAGUAUGCAAACAAUCUUGCUAUACAACAGAGGAUUGAGCAUCA
# B7: chr2:91446484:91446485:+_ENSMUSG00000040549_ENSMUST00000099716|mus_hu|motif|central (ssRNA)
# RNA: GGGAGUUCUACAGUCCGACGAUCCAAUUUCUCAUCUGCCAUGUGUGUGUUGUAGAUGAGUCUUAGCUGCAUAAAAGUGGCGGUCAGAAACUGAUCAAUAUGGCCGGACAUGGCUUCAGCUUUGUCUUCCUGUCUCAGGACCUCCAACAGAGGAUUGAGCAUCA
# B8: 89236039_89237110_928_3pUTR_ENSG00000065243_ENST00000370521|human|control|control (ssRNA)
# RNA: GGGAGUUCUACAGUCCGACGAUCGGUUUUGCAUUAUCAAAAGCCAAUUCAUUAGUCUGGACUGCCUGAAGAAUCUGCAUUCGUAUGACUUCUAUUUUUGUCUUGCUGUCCUGGAGCAGUUGCUGAGCUGUACCAUGGAGUUUCCAACAGAGGAUUGAGCAUCA
# B9: chr17:56552419:56552420:-_ENSMUSG00000013236_ENSMUST00000086828|mus_mus|mus_mus_mus_hu_False|98_98 (ssRNA)
# RNA: GGGAGUUCUACAGUCCGACGAUCAAAAAAUACACUAUAAAAAAAAAAUGAAAUGUCACGGGAUACAGUUACACUGAGAGUUUUAAAAGAAAGCUGGAUUCUGGUCCCAGCCCAGUGUCCCCAGGCUGCAGAGCGGGGAGGAGCCAACAGAGGAUUGAGCAUCA
# B10: chr17:56552419:56552420:-_ENSMUSG00000013236_ENSMUST00000086828|mus_hu|FALSE|FALSE (ssRNA)
# RNA: B9 RNA with A38U, A39U
# B11: chr17:56552419:56552420:-_ENSMUSG00000013236_ENSMUST00000086828|mus_mus|mus_mus_mus_hu_False|8_48 (ssRNA)
# RNA: GGGAGUUCUACAGUCCGACGAUCAAAAAAUACACUAUUUAAAAAAAAUGAAAUGUCACGGGAUACAGUUACACUGAGAGUUUUAAAAAAAAAUAAGAUUCUGGUCCCAGCCCAGUGUCCCCAGGCUGAGUGCGGAAGAGGAGCCAACAGAGGAUUGAGCAUCA
# B12: chr17:56552419:56552420:-_ENSMUSG00000013236_ENSMUST00000086828|mus_mus|mus_mus_mus_hu_False|8_98 (ssRNA)
# RNA: B11 RNA with U38A, U39A, A88G, A92G, U93C, A94U, A95G
# B13: chr5:145543945:145543946:-_ENSG00000133706_ENST00000545646|hu_hu|hu_hu_hu_mus_True|1_8 (ssRNA)
# RNA: GGGAGUUCUACAGUCCGACGAUCCUGAACGGCCAGUGGUGGGAAAUAAUCAAGCCAGUGCUCUGCUUCAGAAAACUUCACUAUGUCGUCAUCAGAGAGCCCAAGGGAUUUCAUAAUGUCCCACUGGUAUUUAGAAGAUCCAGCCAACAGAGGAUUGAGCAUCA
# B14: chr17:56552419:56552420:-_ENSMUSG00000013236_ENSMUST00000086828|mus_mus|mus_mus_mus_hu_False|1_98 (ssRNA)
# RNA: B9 RNA with A138C, G139A, C143G
# B15: chr8:74858975:74858976:-_ENSG00000154582_ENST00000284811|hu_hu|FALSE|FALSE (ssRNA)
# RNA: GGGAGUUCUACAGUCCGACGAUCAACCUUGUACGUAAAAUACAUGCAUACUUUCGAUAGCACAUGUGAAGGUAUCUCUCUAAAAUUGACCUCAUUGGUUUCGUUCUCAGCAAACUGACCUGGGCCACUCAACAUGGCUUUUAUCAACAGAGGAUUGAGCAUCA
# B16: chr11:100882373:100882374:+_ENSMUSG00000019302_ENSMUST00000044721|mus_mus|mus_mus_mus_hu_True|38_68 (ssRNA)
# RNA: GGGAGUUCUACAGUCCGACGAUCUUCCUGGUUUGUGUUGAUUUCCUUCAGUUCAUUUUCAAUCUUCUCGAAAUUGGCCUCUAAGUCAAUCAUGUCCCGAGGGAAGGGAACCUCUGGGUUUUCACCGGUGUCCAUAAUCGGAAUCAACAGAGGAUUGAGCAUCA
# B17: chr17:56552419:56552420:-_ENSMUSG00000013236_ENSMUST00000086828|mus_mus|mus_mus_mus_hu_False|58_58 (ssRNA)
# RNA: B9 RNA with A38U, A39U, G77C, G79C, U81A
# B18: chr17:56552419:56552420:-_ENSMUSG00000013236_ENSMUST00000086828|mus_mus|mus_mus_mus_hu_False|58_98 (ssRNA)
# RNA: B9 RNA with G77C, G79C, U81A
# B19: 105548853_105553245_153_3pUTR_ENSMUSG00000068798_ENSMUST00000090678|mouse|control|control (ssRNA)
# RNA: GGGAGUUCUACAGUCCGACGAUCAUUUUUCAACAAAAAUCCCCUGAACAAACUGAACUGUCAGAGCAGACUUCCCCACGCCUCCUGAACCAAGGACUACUAGCUUGUACUCACGCAUGAUGCGCUCUGUUUAAAUAUUGACAACAACAGAGGAUUGAGCAUCA
# B20: chr2:4828950:4828951:+_ENSMUSG00000026662_ENSMUST00000115019|mus_mus|FALSE|FALSE (ssRNA)
# RNA: GGGAGUUCUACAGUCCGACGAUCAAAAUCUAGUCUCCCCCAAUAAAUUGUAUUUUAGGCAAAAUCCUCCCAAAUGCUUCUAAAAUAAUACUAAAAAGGGCAUCUGAUUAUACAAGAGCAAUUAAAAAAAUUAAAUAUUUAUUUCAACAGAGGAUUGAGCAUCA
# B21: chr16:14299702:14299703:-_ENSMUSG00000022677_ENSMUST00000023357|mus_mus|motif|central (ssRNA)
# RNA: GGGAGUUCUACAGUCCGACGAUCCUCAAUUCAGAGUCCCUCUCCCCAAAUGACUCUAGCUUGUAUCAAGUUGAUAUAAAACGGGCCAGGGCAGGCAAUAAUAAUUCAGGUAUUUUUUAAAAAAUCAAACUUCAUAUAAAUUAACAACAGAGGAUUGAGCAUCA
# B22: chr10:112362630:112362631:-_ENSMUSG00000074748_ENSMUST00000099276|mus_mus|motif|central (ssRNA)
# RNA: GGGAGUUCUACAGUCCGACGAUCGGAUUACUUAUUAAAAAAUAAGAAUCUCCAAAACAAAGGACAGUGGUGAAUUUCAAACGGCCCUCCCCCAAUGAUCCCAGCAUGCGAUAAUGCCAGGUAGUGGCCCCUGGGCAUGCGAUGCAACAGAGGAUUGAGCAUCA
# B23: chr16:14299702:14299703:-_ENSMUSG00000022677_ENSMUST00000023357|mus_mus|FALSE|FALSE (ssRNA)
# RNA: B21 RNA with G82U, G83A
# B24: chr2:4828950:4828951:+_ENSMUSG00000026662_ENSMUST00000115019|mus_mus|motif|central (ssRNA)
# RNA: B20 RNA with U80G, A81G
# B25: 75889693_75893847_892_3pUTR_ENSG00000185009_ENST00000355264|human|control|control (ssRNA)
# RNA: GGGAGUUCUACAGUCCGACGAUCCAGAUAGUUUAAUGCAAGCAUCAAUGACCCCCUGAAUUUCUGCAAAGACUGUAGAUCCUGAUUUAUCUAUAAUUGCGUCUAUUUCUUCAACAACAUCAAAAUAGGCUUCAUUGUUUGUGUCAACAGAGGAUUGAGCAUCA
# Molecular target: T1, UNK ZnF1-3
# Test: nsRBNS (natural sequence RNA bind-n-seq); RBNS binding buffer (assumed for nsRBNS): 25 mM Tris pH 7.5, 150 mM KCl, 3 mM MgCl2, 0.01% Triton X-100, 500 ug/ml BSA, 20 U/ml SUPERase-In, 4 C; UNK is unkempt and MSI1 is Musashi-1; names of the RNAs are library labels; protein concentration not given here; high values mean tight binding
row,Binder,binding signal
1,B1,1.04 enrichment R
2,B2,4.62 enrichment R
3,B3,5.74 enrichment R
4,B4,1.7 enrichment R
5,B5,1.51 enrichment R
6,B6,3.67 enrichment R
7,B7,0.637 enrichment R
8,B8,0.571 enrichment R
9,B9,4.54 enrichment R
10,B10,3.32 enrichment R
11,B11,6.71 enrichment R
12,B12,5.52 enrichment R
13,B13,1.44 enrichment R
14,B14,5.8 enrichment R
15,B15,0.5 enrichment R
16,B16,0.443 enrichment R
17,B17,3.59 enrichment R
18,B18,8.92 enrichment R
19,B19,1.18 enrichment R
20,B20,4.12 enrichment R
21,B21,3.78 enrichment R
22,B22,0.719 enrichment R
23,B23,3.28 enrichment R
24,B24,14.3 enrichment R
25,B25,0.939 enrichment R
